Assay outcomes from PubChem.
The list is not random: actives were taken first. Their share in the collection is about 2.5%.
SDO1 yeast rescue = compounds rescuing growth of sdo1-depleted yeast, bone marrow failure model; S. cerevisiae sdo1-depleted JHY4D growth rescue, OD600 30 h; hits give high values; pdr5 snq2 efflux-pump mutant strain; z-score at 10 µM; actives 0.21% (n = 140,000); AID 817;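 active = z-score above 3 at both the 24 hr and the 30 hr optical density reads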;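 note: z-score against mean and SD of all compound wells on the same plate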
MRP resist rev = MRP-mediated drug resistance reversal; H69AR cells + 2 uM doxorubicin, CellTiter-Glo, 72 h; differential viability (reversal), % at 10 µM; actives 0.04% (n = 85,000); AID 602;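 active = viability drop by adding the cancer drug above about 55%, with treated viability meeting a 40% cutoff, limit read from the data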;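 note: viability without doxorubicin minus viability with 2 µM doxorubicin for each compound; larger differential means the compound sensitizes cells more to doxorubicin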
sEH activator = increases human soluble epoxide hydrolase activity. purified human sEH enzymatic activity, activator screen. P34913. actives 0.04% (n = 91,000). AID 717. activation, % at 2 µM; in the data active = activation above about 37%
Target sequence (P34913 whole entry, looked up): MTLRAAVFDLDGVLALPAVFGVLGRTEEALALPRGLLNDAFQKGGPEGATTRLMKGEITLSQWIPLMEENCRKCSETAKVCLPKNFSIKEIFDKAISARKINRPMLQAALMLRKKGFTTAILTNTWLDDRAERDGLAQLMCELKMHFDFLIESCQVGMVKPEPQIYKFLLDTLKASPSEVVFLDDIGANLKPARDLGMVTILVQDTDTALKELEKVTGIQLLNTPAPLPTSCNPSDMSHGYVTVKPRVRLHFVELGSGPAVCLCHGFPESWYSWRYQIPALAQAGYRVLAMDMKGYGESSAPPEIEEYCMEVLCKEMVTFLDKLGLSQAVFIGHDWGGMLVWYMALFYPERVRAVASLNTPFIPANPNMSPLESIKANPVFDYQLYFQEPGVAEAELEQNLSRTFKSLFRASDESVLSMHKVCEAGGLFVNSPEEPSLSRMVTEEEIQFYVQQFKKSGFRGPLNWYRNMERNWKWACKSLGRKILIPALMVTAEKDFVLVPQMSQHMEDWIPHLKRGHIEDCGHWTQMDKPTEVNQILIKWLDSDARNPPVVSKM
Measles CPE = protection of cells from measles virus | Measles virus-infected cells, CPE protection, absorbance | actives 1.5% (n = 140,000) | protection (pct of control), % at 4 µM; in the data active = protection mostly above about 24%, no sharp cut-off; inactive = mostly below about 26%
sEH inhibitor = soluble epoxide hydrolase (human) inhibition; P34913; recombinant human sEH enzymatic activity assay; inhibition, % at 2 µM; actives 0.34% (n = 91,000); AID 707; in the data active = inhibition above about 80%
MRP1 act = MRP-1 activation | H69AR cells + doxorubicin, viability rescue, CellTiter-Glo | viability increase, % at 10 µM | actives 0.61% (n = 140,000) | AID 799;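 active = viability gain under doxorubicin at or above a set limit, the compound median plus 3 SD, cut at about 4.7% in these data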;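 note: MRP-1 overexpressing cells given doxorubicin 25 µM after compound pretreatment; 18-22 h compound pretreatment then 72 h with doxorubicin before readout; 0% = doxorubicin-only wells and 100% = vehicle-treated cells without doxorubicin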
* marks the source's active call; other numbers are inactive results; . = no result shown.

SMILES	SDO1 yeast rescue	MRP resist rev	sEH activator	Measles CPE	sEH inhibitor	MRP1 act
COc1ccc(OC)c(-c2cc(C(=O)Nc3c(C)nn(Cc4ccccc4C)c3C)no2)c1	-1.22	2.1	7.8	5.9	-7.5	9.3*
O=S(=O)(NCc1cn2ccsc2n1)c1ccc2c(c1)OCCO2	0.1	3.4	-1.2	13.9	4.8	0.7
CC(C)(C)NC(=O)COC(=O)CNC(=O)c1cc(Cl)cc([N+](=O)[O-])c1	1.03	.	.	17.9	.	-0.1
Cc1nn(Cc2ccc(Cl)cc2Cl)c(C)c1NC(=O)c1sc2ccccc2c1Cl	-0.84	.	-11.6	9.2	13.8	-4.5
COc1ccc(-c2noc(CN3C(=O)c4ccccc4C3=O)n2)cc1	-0.16	11.7	-4.5	36.7*	7.1	0.6
Cc1nc(S(=O)(=O)NC2CCCCC2)c(C#N)c(C)c1Cl	0.4	-11.1	6.9	2.6	-9.0	-5.5
O=C(OC(C(=O)NCc1cccs1)c1ccccc1F)c1ccco1 (stereo not given)	0.05	8.9	-2.2	42.0*	1.3	-1.3
Cc1ccc(C(=O)Nc2ccc3nc(C)sc3c2)s1	-1.05	1.5	-1.6	59.7*	1.4	0.9
O=C(NC12CC3CC(CC(C3)C1)C2)N1CCN(S(=O)(=O)c2ccc(Cl)cc2)CC1	-1.81	-6.0	-61.8	1.7	63.0	-0.5
Cc1ccc(CNC(=O)/C(C#N)=C/c2ccc(C)s2)cc1	-0.02	.	-9.5	20.3*	12.0	-3.0
CN1c2ccccc2C(O)=C(C(=S)Nc2ccc(F)c(Cl)c2)S1(=O)=O	0.94	.	9.8	40.7*	-7.3	-1.3
Cc1c(-n2cc(C(=O)c3cc(Br)ccc3O)cc(C#N)c2=O)c(=O)n(-c2ccccc2)n1C	-0.47	.	8.6	3.3	-7.7	-0.8
N#C/C(=C/c1cc(Br)cs1)C(=O)NCC1CCCO1 (stereo not given)	0.41	.	-7.2	36.9*	6.0	-2.2
Cn1nc(-c2ccc(C(=O)Nc3cccc(Cl)c3)cc2)c2ccccc2c1=O	-1.05	-2.2	-20.4	37.9*	18.5	0.5
Cc1ccccc1Cn1nc(C)c(NC(=O)c2cc(-c3cccs3)on2)c1C	-0.8	.	.	8.1	.	0.9
O=C1N(c2cccc3ccccc23)C(c2ccccc2)N2CCCN12 (stereo not given)	0.84	.	.	20.2*	.	-1.6
c1ccc(CCn2c3ccccc3c3nnc(SCc4ccc5nonc5c4)nc32)cc1	0.41	-0.2	1.5	24.2*	1.4	0.3
O=C(Cn1cnc2c(cnn2-c2ccccc2)c1=O)N1CCOCC1	-0.05	-10.0	.	10.9	.	-2.4
C=CCN1C(=O)/C(=C2/Sc3ccccc3N2C)SC1=Nc1ccccc1C	-0.9	14.1	5.2	51.2*	-3.2	1.3
CCCN1CCN(C(=O)c2cccc3c2C(=O)N(CCOC)C3)CC1	0.31	-2.9	-4.9	44.1*	8.2	-2.5
O=C(NCCC(c1ccccc1)c1ccccc1)c1ccc(Br)o1	0.18	4.3	-96.9	2.2	97.0*	-2.3
Cc1ccc(C(=O)Nc2nc(=O)n(C(=O)CC(C)C)s2)cc1	0.5	.	.	15.6	.	3.1
CCOc1cc(C(c2c(C)[nH][nH]c2=O)c2c(C)[nH][nH]c2=O)ccc1OC(=O)c1cccc([N+](=O)[O-])c1	0.86	-4.8	-1.6	36.9*	3.8	-3.9
Cc1[nH]n(-c2ccc([N+](=O)[O-])cc2)c(=O)c1N=Nc1nc2ccccc2s1	.	-21.6	14.7	.	-13.3	.
O=C(CSc1nc2c(c(=O)n1-c1ccc(Br)cc1)SCC2)Nc1nccs1	-1.17	-5.6	46.9*	2.9	-44.6	0.3
SMILES	SDO1 yeast rescue	MRP resist rev	sEH activator	Measles CPE	sEH inhibitor	MRP1 act
CC1S/C(=N/N=C/c2ccco2)NC1=O (stereo not given)	-0.3	.	4.9	9.8	-4.1	-1.7
CCOc1c(Br)cc(C2NS(=O)(=O)N=C3CCCCCN32)cc1OC (stereo not given)	-0.25	-38.7	3.4	10.2	-3.8	-4.0
Cc1ccc(Cn2ccc(NC(=O)c3noc4c3CCCC4)n2)cc1	-0.02	-5.2	.	11.5	.	0.1
COc1cc2cc3c(N)c(C(=O)Nc4sc(C)c(C)c4C#N)sc3nc2cc1OC	0.85	.	-3.5	23.8	2.4	-2.5
Cc1nc(NC(N)=S)sc1C(=O)Nc1ccccc1	1.24	9.4	1.9	49.7	0.9	-0.3
CC(=O)COc1ncn(-c2ccccc2)n1	0.78	-5.4	11.2	3.2	-10.2	-0.7
O=C(c1ccc(-n2c(SCc3cc(F)ccc3F)nc3ccccc3c2=O)cc1)N1CCOCC1	0.05	.	.	8.3	.	-0.5
CCCCCCS(=O)Cc1ccccc1 (stereo not given)	0.54	3.2	.	34.9*	.	0.8
O=C(NCCc1ccccc1)C1CCCN1C(=O)Nc1ccc(F)cc1 (stereo not given)	1.22	9.1	.	28.6*	.	-0.4
CC1CC(c2ccccc2)n2nc(N3C(=O)c4ccccc4C3=O)nc2N1 (stereo not given)	0.42	7.7	-7.5	26.8*	7.7	-1.6
CC(NC(=O)c1ccc([N+](=O)[O-])cc1[N+](=O)[O-])c1ccc(-c2ccccc2)cc1 (stereo not given)	-1.49	.	.	40.0*	.	-2.5
CC(=O)N1CCN=C1SCc1ccc(C)cc1	1.13	8.6	.	16.7	.	5.6*
O=C(CC1CCCCC1)Nc1ncn[nH]1	1.22	-10.6	-7.4	3.1	6.8	-3.2
CCCCOC(=O)C1=C(C)Nc2nnnn2C1c1ccc(OC)c(OC)c1OC (stereo not given)	0.17	2.5	.	45.7*	.	-3.1
Cn1c(=O)c2c(nc(SCCN3CCOCC3)n2Cc2ccccc2Cl)n(C)c1=O	1.2	15.1	13.4	15.7	-14.3	-4.1
O=C(C1CC(c2ccc(F)cc2)=NO1)N1CCc2ccccc2C1 (stereo not given)	0.85	7.8	-1.0	7.9	4.4	-0.1
COc1cc(/C=N/NC(=O)c2cc(-c3cccn3C)n[nH]2)cc(OC)c1OC	0.32	.	14.5	8.7	-13.4	-2.5
CCCCCC(=O)N1CC2(CC)CN(C(=O)CCCCC)CC(CC)(C1)C2=O	.	6.4	.	.	.	.
COc1ccc(-c2nc(C#N)c(N3CCCCCC3)o2)cc1OC	-1.84	-10.1	-7.7	2.4	8.9	1.5
N#C/C(=C\c1c(N2CCOCC2)nc2ccccn2c1=O)S(=O)(=O)c1ccccc1	-0.57	43.3	-5.7	26.8*	5.3	-1.1
O=C(CSc1n[nH]c(-c2ccc(S(=O)(=O)N3CCCCC3)cc2)n1)Nc1nccs1	-0.61	-18.8	-46.4	17.6	47.1	-3.7
Cc1cccc(N2C(=O)CC(Sc3nnc(C)s3)C2=O)c1 (stereo not given)	-2.19	26.3	7.5	8.2	-2.0	-1.4
Cc1[nH]n(-c2nc(-c3cccc([N+](=O)[O-])c3)cs2)c(=O)c1C	-0.88	.	.	4.8	.	1.7
CC(=O)c1cccc(NC(=O)CSCc2ccccc2)c1	1.04	.	-6.4	4.9	4.9	-3.1
Nn1c(SC/C=C/c2ccccc2)nnc1-c1cccnc1	-0.12	0.8	8.2	25.7*	-9.3	-1.1
COc1ccc(C(=O)Nc2ccc(Cl)c(S(=O)(=O)Nc3ccccc3OC)c2)cc1	-1.09	.	.	7.4	.	9.2*
O=c1c2ccccc2nnn1Cc1ccccn1	1.59	4.2	11.6	63.0*	-11.1	-1.9
COCCNC(=O)c1ccc(NC(C)=O)cc1	0.7	-0.8	0.4	51.8*	1.0	0.5
